Compound activity from PubChem.
In the library only some 5.3% were active in any assay of this set; here they are far more common.
FMDV antiviral = High Throughput Screening for Foot and Mouth Disease Virus Antivirals | FMDV antiviral cell-based qHTS | Potency, µM (top dose mostly 57.9 µM), inactives show at the top dose activity change, negative = inhibition, actives largely listed as inhibitors | hit rate 1.2% among 410,000; calls by dose curve; tested in HEK293T cells; further: read-out not given here; nearly all actives have a fitted effect of over 45% in size
Marburg entry inh = qHTS for inhibitors of binding or entry into cells for Marburg Virus | Marburg virus pseudotyped entry inhibition, cell reporter | hit rate 1.8% among 300,000 | Potency, µM (titrated, usually from 37.8 µM), for the others: at the highest dose activity change, negative = inhibition, most hits filed as inhibitors; calls by dose curve; tested in HEK293 cells
VACV mCherry inh = qHTS for Stage-Specific Inhibitors of Vaccinia Orthopoxvirus: mCherry Reporter Primary qHTS. Potency, µM (top dose mostly 36.5 µM), for inactives: at the top dose activity change, negative = inhibition, hits mostly inhibitors. Vaccinia virus mCherry reporter infection, fluorescence. hit rate 0.63% among 310,000. AID 720579, 2013; calls by dose curve; tested in A549 cells; further: nearly all actives have a fitted effect of over 35% in size
HCV inh = qHTS Assay for Inhibitors of Hepatitis C Virus (HCV). Potency, µM (top dose mostly 41.8 µM), without a hit: at the highest dose activity change, negative = inhibition, hits mostly inhibitors. Huh7.5.1 HCVcc-Cre infection, luciferase reporter, 44 h. hit rate 3.4% among 340,000; active means well fitted inhibition curve with a large enough effect; inconclusive means small, poorly fitted or top-dose-only effect, or another doubt; inactive means no such curve, though single readings can be large or run the other way
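A cell-based infection assay in which seeded cells (1,000 per well) receive test compound after 4 h, are inoculated with HCVcc-Cre at approximately 0.5 moi, and are incubated 44 h before luminescence detection.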
Lassa entry inh = qHTS for Inhibitors of binding or entry into cells for Lassa Virus | Lassa virus pseudotype entry inhibition, cell reporter | Potency, µM (titrated, usually from 37.9 µM), without a hit: top-dose activity change, negative = inhibition, usual class: inhibitors | hit rate 1.2% among 300,000; calls by dose curve; tested in HEK293 cells; further: nearly all actives have a fitted effect of over 50% in size
Vaccinia Venus = qHTS for Stage-Specific Inhibitors of Vaccinia Orthopoxvirus: Venus Reporter Primary qHTS; Potency, µM (series often up to 36.5 µM), for inactives: at the highest dose activity change, negative = inhibition, hits mostly inhibitors; hit rate 0.46% among 330,000; Vaccinia virus Venus reporter expression, fluorescence; calls by dose curve; tested in A549 cells; further: nearly all actives have a fitted effect of over 30% in size
* marks the source's active call; other numbers are inactive results; i = inactive; ? = inconclusive; · = no result shown; [ ] = another dose, or the depositor's remark. On the % scale 0 is the no-effect control and ±100 the full control effect; potency means the concentration at half of the fitted maximal effect.

SMILES	FMDV antiviral	Marburg entry inh	VACV mCherry inh	HCV inh	Lassa entry inh	Vaccinia Venus
CCOc1ccc(-c2cc3cc(OC)c(OC)cc3c(C)n2)cc1	-7%	1%[46.1 µM]	5%	?	-22%	-1%
Nc1nc(Cl)nc(N(c2ccccc2)c2ccccc2)n1	-28%	3%	i	-9%	26%	-16%
COc1ccc(COc2cc(-c3cccc(OC)c3)nc3ccc(NC(=O)c4cccnc4)cc23)cc1	-27%	-21%	-2%	?	15µM*	-29%
O=C(N[C@@H]1c2ccccc2C2(CCN(C(=O)c3ccc4c(c3)OCCO4)CC2)[C@H]1O)c1cccnc1	-1%	·	-2%	·	·	6%
CC[C@@]1(C(=O)OC)N[C@H](CN(C)C(=O)Nc2ccccc2)[C@@H]2C(=O)N(C)C(=O)[C@@H]21	4.5µM*	·	-4%	14%	·	-18%
COc1ccc(Cc2[nH]n3c(=O)cc(C)nc3c2-c2ccccc2)cc1	-12%	?	i	5%	-7%[46.1 µM]	-17%
CN(C)CCN(Cc1cc2cc3c(cc2[nH]c1=O)OCCO3)C(=S)NCC1CCCO1 (centres undefined)	5%	-2%[46.1 µM]	-29%	12%	-14%	-24%
COCCN(C)C(=O)c1cnn(-c2nccc(-c3cc(C)sc3C)n2)c1C	44%	·	-11%	·	·	6%
COC(=O)C1=C(C)N(CC2CC2)C(=NCCc2cccnc2)NC1c1ccccc1 (centres undefined)	·	4%[14.2 µM]	·	·	0%[14.3 µM]	·
COc1cc(=O)n2c(c1C(=O)NCc1cccc(F)c1)CCN(Cc1cccnc1)CC2	-3%	·	i	·	·	-3%
CCc1cccc2c3c([nH]c12)[C@](CC)(CC(=O)O)OCC3	·	-19%	·	·	·	·
CN(c1ccccc1)S(=O)(=O)c1ccc(NC(=O)c2ccc(-c3ccccc3)cc2)cc1	?	-20%	-25%	·	-8%[14.3 µM]	?
COc1ccc(NC(=O)/C=C/c2c(Cl)nc3ccccn23)cc1	-3%	·	·	?	·	·
CCc1nc(N)nc(N)c1-c1ccc(NCCN)c([N+](=O)[O-])c1	-15%	·	?	·	·	4.5µM*
Cc1cccc(N=N/C(=C\O)C(=O)c2ccc(Br)cc2)c1	-13%	7.9µM*	-24%	10µM*	5.6µM*	-5%
Cc1c2cnn(CC(=O)N3CCN(c4ccccc4)CC3)c(=O)c2c(C)n1Cc1ccccc1Cl	?	-1%[46.1 µM]	-6%	·	15%[46.1 µM]	-2%
N/C(=N\OC(=O)c1cccc2ccccc12)c1cccnc1	52%	?	·	11µM*	-15%	·
N#Cc1sc2nc(C3CC3)cc(-c3ccc(Cl)cc3)c2c1N	?	?	4.5µM*	?	?	14µM*
C=CCn1c(SCC(=O)c2ccc(OC)cc2)nnc1-c1cc2cccc(OC)c2o1	0%	?	i	-13%	-27%	-22%
CCN(CC)S(=O)(=O)c1ccc2c(c1)c(=O)c(C(=O)N1CCN(c3cccc(C)c3)C(C)C1)cn2C (centres undefined)	-7%	-5%[46.1 µM]	-18%	·	-5%[46.1 µM]	1%
COc1ccccc1N1CCN(C(=O)C(C)N(c2ccc(C)c(C)c2)S(C)(=O)=O)CC1 (centres undefined)	35µM*	-28%	·	?	-18%	-23%
COC(=O)c1ccc(-c2cccc3c2OC(CNC(=O)c2ccc4c(c2)OCCO4)C3)nc1 (centres undefined)	11%	·	?	·	·	?
O=[N+]([O-])/C=C/c1ccc2c(c1)OCO2	·	?	·	·	3.3µM*	·
Cc1c(C(=O)NC2CCCCC2)sc2ncnc(NCCN(C)C)c12	-19%	·	i	·	·	-19%
O=C(Nc1ccc(N2CCN(C(=O)c3ccccc3)CC2)cc1)c1cc([N+](=O)[O-])ccc1N1CCOCC1	-23%	0.63µM*	i	?	6%	-19%
SMILES	FMDV antiviral	Marburg entry inh	VACV mCherry inh	HCV inh	Lassa entry inh	Vaccinia Venus
O=C(NCC1CCCO1)c1[nH]c(C(F)(F)F)nc1-c1ccccc1 (centres undefined)	-20%	·	8%	·	·	-12%
COc1ccc(OCC(=O)Nc2ccc3c(c2)nc(CCN2CCN(c4ccccn4)CC2)n3C)cc1	?	·	i	·	·	-27%
COc1cccc(C=NNc2nnc(NN=Cc3cccc(OC)c3OC)c3ccccc23)c1OC	20µM*	?	-5%	?	?	-5%
CC(C(=O)Nc1ccc([N+](=O)[O-])cc1)N1CCN(C/C=C/c2ccccc2)CC1 (centres undefined)	28µM*	13µM*	-29%	?	8%	-28%
Cc1cccn2c(=O)c3cc(C(N)=S)c(=N)n(CCCOC(C)C)c3nc12	-10%	?	-15%	11µM*	?	-13%
O=C(CCCc1ccccc1)Nc1ccc2c(c1)OCCO2	-11%	?	-8%	-14%	8.9µM*	-2%
COc1ccc(NCC(=O)N/N=C/C=C\c2ccccc2)cc1	15%	3%	-18%	0%	?	-4%
CCN1CCc2c(C#N)c(NCc3ccccc3)nc(N(CC)CC)c2C1	?	?	·	?	15µM*	·
COc1cc(C2C(C#N)=C(N)Oc3c2ccc2ccccc32)ccc1OCC(=O)Nc1ccc(C)cc1 (centres undefined)	?	?	?	2µM*	?	-23%
Cc1ccc(N2CC3=C(C2=O)C(c2ccc(Br)cc2)NC(=O)N3C)cc1 (centres undefined)	0%	-7%[46.1 µM]	-11%	·	-2%[46.1 µM]	4%
COc1ccc(-n2c(SCC(=O)O)nc3sc4c(c3c2=O)CCC4)cc1	-5%	?	i	3%	-1%	-12%
COc1ccc(S(=O)(=O)N2CCc3ccccc32)cc1OC	1%	?	6%	1%	?	-28%
Cc1ccc(Cn2c(SCC(=O)NCc3ccc(Cl)cc3)nc3ccsc3c2=O)cc1	-11%	·	-13%	·	6%[46.1 µM]	-15%
N[C@@H](Cc1ccccc1)c1nnc(SCc2ccccc2F)o1	0%	5%	11µM*	-11%	8%	?
CCc1nc(SCC(=O)c2ccc3c(c2)OCCO3)c2ccccc2n1	?	17%	·	8.9µM*	?	·
COc1ccccc1Nc1cc(C)nc(Nc2ccccc2OC)n1	-23%	-22%	-15%	2.5µM*	-13%	-23%
